# Screens (PubChem)
# Pf growth 48h: inhibits P. falciparum growth in the first generation, 48 h; P. falciparum luciferase growth in erythrocytes, 48 h; 310,000 tested, 5.9% active; Potency, µM (doses to about 28.7 µM), for the others: at the top dose activity change, negative = inhibition, most hits filed as inhibitors; AID 504832; note: potency is the fitted concentration of half-maximal effect
#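 Luminescence readout; reporter = integrated firefly luciferase in P. falciparum. RBC culture at 2% hematocrit, 0.1% parasitemia final, 37 C/5% CO2; decreased signal taken as growth inhibition.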
# Pf growth 96h: inhibits malaria parasite growth, 96 h | Potency, µM (top dose mostly 28.7 µM), for the others: at the highest dose activity change, negative = inhibition, usual class: inhibitors | P. falciparum luciferase reporter growth, 96 h | AID 504834 | 320,000 tested, 6.9% active; note: potency is the fitted concentration of half-maximal effect
#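 Compounds incubated with erythrocytes infected by luciferase-expressing P. falciparum (2% hematocrit, 0.05% parasitemia final) for 96 hours, 37 C in 5% CO2. Growth inhibition scored as decreased luciferase luminescence.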
# Sm TGR block: inhibitors of Schistosoma mansoni thioredoxin glutathione reductase | Q962Y6 | purified TGR, DTNB reduction, TNB absorbance 405 nm | Potency, µM (top dose mostly 114 µM), without a hit: top-dose activity change, negative = inhibition, most hits filed as inhibitors | 360,000 tested, 3% active | AID 485364; note: potency is the fitted concentration of half-maximal effect; nearly all actives have a fitted effect of over 60% in size
#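 First, TGR (20 nM dispensed) and NADPH were mixed with compound. Second, a 15 min room-temperature incubation followed. Third, further NADPH and then DTNB were added to start the reaction. Finally, TNB absorbance was monitored kinetically.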
# HCMV antiviral: human cytomegalovirus inhibition; activity change, negative = inhibition, % at 57.5 µM; 410,000 tested, 4.5% active; AID 1259415; HFF cells, HCMV-luciferase reporter, 72 h; active compounds read low; in the data active = activity change below about -60%; inconclusive = no clear call, values can overlap the other calls; inactive = above about -39%
#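 Cell-based, HFFs, 1000 cells/well, 16 h 37C; cpds in DMSO + HCMV-luc, MOI 1 PFU/cell; 72 h 37C; OneGlo luminescence after 5 min RT; norm. to buffer vs Salinomycin 10uM.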
# FBPA Giardia inh: blocks Giardia fructose-bisphosphate aldolase activity; A8B2U2; purified Giardia FBPA; Potency, µM (series often up to 59.6 µM), for inactives: at the top dose activity, negative = inhibition, most hits filed as inhibitors; 290,000 tested, 0.71% active; AID 2451; note: potency is the fitted concentration of half-maximal effect; nearly all actives have a fitted effect of over 55% in size
# Target sequence (A8B2U2 whole entry, looked up): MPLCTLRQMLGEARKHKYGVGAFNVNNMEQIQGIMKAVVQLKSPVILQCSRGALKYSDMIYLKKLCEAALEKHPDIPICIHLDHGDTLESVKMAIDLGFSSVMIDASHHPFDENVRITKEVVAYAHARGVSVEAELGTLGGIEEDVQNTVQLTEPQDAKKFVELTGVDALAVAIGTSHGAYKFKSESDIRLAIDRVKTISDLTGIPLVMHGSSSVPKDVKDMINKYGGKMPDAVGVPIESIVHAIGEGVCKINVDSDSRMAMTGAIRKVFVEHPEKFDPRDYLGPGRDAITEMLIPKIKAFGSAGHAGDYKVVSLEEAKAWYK
#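 Giardia FBPA (40 nM reagent) was preincubated 10 min at RT with compound (up to 57.5 uM final), then substrate plus GAPDH/TPI/NAD/arsenate coupling system with diaphorase/resazurin was added; resorufin fluorescence (525/598 nm) was read after 20 min.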
# Numbers without * were called inactive; i = inactive; ? = inconclusive; . = no result given; [ ] = dose if it differs, or a comment. Rows were chosen to be rich in hits. Some 14% of all compounds tested hit in one or more screens of this group. Unless noted, calls come from the whole dose curve; as a rule, active = well fitted curve in the direction sought with a large enough effect; inconclusive = small, poorly fitted or top-dose-only effect, or another doubt; inactive = no such curve, though single readings can be large; an effect the other way counts as inactive or inconclusive. % is set by controls: 0 for no effect and ±100 for the full control effect.
SMILES,Pf growth 48h,Pf growth 96h,Sm TGR block,HCMV antiviral,FBPA Giardia inh
COCCN(C(=O)Nc1ccc(F)cc1F)c1nc2ccccc2s1,83%,-4%,0%,97,8%
CC(C)(C)C1CCc2c(sc(NC(=O)c3cc4ccccc4c(=O)o3)c2C(N)=O)C1 (centres undefined),.,.,0%,2,.
COc1cccc(-c2nnc(SCC(=O)NCc3ccc4c(c3)OCO4)n2Cc2ccco2)c1,.,6.6µM*,45µM*,-3,-3%
CN(C)NC(=S)Nc1cccc(C(F)(F)F)c1,?,?,-8%,9,-17%
CCCCC(CC)COC1(c2ccccc2)OC(=O)c2ccccc21 (centres undefined),9.3µM*,8.3µM*,3%,40,2%
COc1ccc(CC(NC(C)=O)C(=O)NC2CCN(C(=O)C3CCCCC3)CC2)cc1OC (centres undefined),7%,30%,-3%,-68*,.
CCn1nc(-c2ccccc2)c(-c2ccccc2)c(C(=O)Nc2nc(C)c(C(=O)N(C)C)s2)c1=O,.,.,1%,11,.
Cc1ccc2nc(-c3cccnc3)cc(C(=O)Nc3ccc(F)cc3C)c2c1,?,-16%,-6%,-22,4%
Cc1cc(=O)n2c3ccccc3n(CC(O)CN3CCCC3)c2c1C#N (centres undefined),?,?,-1%,?,-12%
COc1ccc(N2C(=O)CC(NNC(=O)c3cc(C)oc3C)C2=O)cc1 (centres undefined),-20%,4%,-32%,-31,0%
Cc1nc2ccc(-c3nc4ccc(N)cc4[nH]3)cc2[nH]1,?,6%,0%,10,-7%
CC(=Nc1ccccc1N)c1c(C)cc(=O)n(O)c1O,.,.,.,.,16µM*
O=C1CC2(CCCC2)CC(=O)N1c1ccccc1,?,12µM*,1%,62,7%
COc1ccc(CNC(=O)C2=C(C)C(=O)OC23CCC(C)CC3)cc1 (centres undefined),.,?,-1%,36,-2%
Cc1[nH]c(C)c(S(=O)(=O)N(Cc2ccccc2)C(C)(C)C)c1C(=O)N1CCCC1,-13%,?,-17%,-25,8%
CC(C)C(=O)N1CCN(c2ccc(NC(=O)c3cccs3)cc2Cl)CC1,?,-1%,11%,-85*,-11%
COc1cc(F)ccc1-c1csc(C(O)c2ccc(F)c(F)c2)n1 (centres undefined),.,.,.,-17,.
Cc1ccc2nc(-c3cccc(Cl)c3)c(Cc3cccc(Cl)c3)n2c1,.,.,.,33,.
Clc1cccc(-c2nc3c4ccccc4ccn3c2CC2CCCCC2)c1,.,.,.,-12,.
N#CC1=C(c2ccccc2)/C(=C/c2ccccc2)OC1=O,5%,.,-22%,-106*,-13%
COc1ccc(NC(=O)c2nc(SCc3ccc(F)cc3)ncc2Cl)cc1,.,.,6%,-36,.
N#CCCN1CCN(S(=O)(=O)c2ccc(S(=O)(=O)N3CCCCCC3)cc2)CC1,3%,170%,6%,10,9%
COc1ccc(NC(=O)c2cc(-c3cc(OC)c(OC)c(OC)c3)nc3ccccc23)cc1OC,13µM*,?,-5%,27,-5%
Cc1nc(SCc2ccccc2)c([N+](=O)[O-])[nH]1,?,16%,6%,41,-13%
CCN(CC)c1ccc(S(=O)(=O)N2CCOCC2)cc1NC(=O)CNCc1cccc(Cl)c1,.,.,.,25,.
SMILES,Pf growth 48h,Pf growth 96h,Sm TGR block,HCMV antiviral,FBPA Giardia inh
Cc1nnc2n(C3CCCCC3)c(=O)c3c4c(sc3n12)COC(C)(C)C4,?,?,40µM*,-28,6%
CCCCn1c(=O)[nH]c(=O)c2c1nc(-c1ccc(OC)c(Br)c1)n2CC(C)C,?,2.1µM*,6%,20,9%
COc1ccc(-n2nnnc2SCC(=O)NCCc2ccc(OC)c(OC)c2)cc1,-13%,5.2µM*,-26%,5,5%
COc1cccc2cc(C(=O)C3=C(O)C(=O)N(CCN4CCOCC4)C3c3ccc(Cl)cc3)oc12 (centres undefined),?,-1%,40µM*,13,3%
CCC(C)[C@H]1CNC(=S)N1CCC12CC3CC(CC(C3)C1)C2 (some centres undefined),?,?,3%,-79*,3%
CCOc1ccccc1Nc1nc(-c2cccc(Cl)c2)c2c(n1)-c1ccccc1OC2,.,.,?,2,.
CNC(Cc1c[nH]c2ccccc12)C(=O)O (centres undefined),.,.,.,.,-9%
Cc1ccc(S(=O)(=O)N2CCCN(S(=O)(=O)c3ccc(C)cc3)CC2)cc1,-18%,?,0%,-38,4%
Cc1ccc(Cl)cc1N1CCN(C(=O)c2ccc3nc[nH]c3c2)CC1,0%,-19%,-2%,-61*,2%
COc1cccc(-c2nn3c(-c4ccco4)nnc3s2)c1,10%,8.3µM*,45µM*,27,3%
Brc1ccc(-c2nn3c(-c4ccco4)nnc3s2)o1,50%,?,8.9µM*,19,-6%
Cc1cccnc1N=O,.,.,.,21,.
c1csc(CNc2ncnc3sccc23)c1,.,.,.,-79*,.
CC(C)c1[nH]nc2c1C(c1cccc(OC(=O)N3CCOCC3)c1)C(C#N)=C(N)O2 (centres undefined),-21%,12µM*,-8%,8,-19%
CN(C)C(=O)c1ccc(-c2cc(NCc3cccnc3)ncn2)cc1,.,.,.,.,1%
Cc1cc2c(c(=O)o1)[C@@]1(C(=O)N(C)c3ccccc31)C1=C(CCC1=O)O2,.,.,.,-28,.
Cc1ccc(NCCCn2cnc3c(OCc4ccccc4)ncnc32)cc1C,.,.,.,-11,.
O=[N+]([O-])c1ccc2c(c1)-c1ccccc1C2=NO,.,.,.,-70*,.
Cc1cc(-c2onc3ccc(Cl)cc23)ccc1O,-11%,15%,40µM*,97,0%
Cc1ccc(C(=O)/C=C/C(=O)c2ccc(C)cc2)cc1,i,-3%,2.2µM*,62,-1%
CC1(Cc2ccc3ccccc3n2)C(=O)Nc2ccc(OC(F)(F)F)cc21 (centres undefined),.,.,.,-98*,.
O=C(CSc1nnc2ccccn12)NCc1ccc2c(c1)OCO2,15%,282%,3%,-79*,-1%
COc1ccc(-c2[nH]ncc2[C@@H]2C[C@H]3CN(Cc4ccccc4C)C(=O)[C@]34CCCN24)cc1,3.3µM*,6%,-1%[57.1 µM],-71*,-2%
CC(C)CN(C(=O)c1ccc(C(F)(F)F)cc1)c1c(N)n(CC(C)C)c(=O)[nH]c1=O,5%,47%,1%,111,-6%
COc1ccc(NC(=O)NCc2ccccc2F)cc1OC,6%,10µM*,-10%[57.1 µM],-9,-1%
